Inconclusive results are not listed. Activity calls are given as the source filed them. Calls come from the whole dose curve; as a rule, active = well fitted inhibition curve with a large enough effect; inconclusive = small, poorly fitted or top-dose-only effect, or effect the other way; inactive = no such curve, though single readings can be large or run the other way.
Assay: Confirmation Concentration-Response Assay for lipid storage modulators: for probe SAR
Settings: Drosophila S3 cells, BODIPY lipid droplet fluorescence, 18-24 h; series mostly up to 46.1 µM
Text: NIH Molecular Libraries Probe Production Centers Network [MLPCN] NIH Chemical Genomics Center [NCGC] MLPCN Grant: 1 R03 MH085686-01 Assay Submitter (PI): Beller, Mathias; Max-Planck-Institut fur Biophysikalische Chemie NCGC Assay Overview: Storing lipids as a reservoir for energy or the anabolism of elementary metabolites is a common feature of probably all cells and is conserved from bacteria to humans. The universal cellular lipid storage organelle is the so-called lipid storage droplet (LD). Although ubiquitous, LDs share a simple structure composed of a hydrophobic core that harbors the storage lipids, which is shielded by a droplet-specific phospholipid monolayer to which proteins are attached. The current model of LD biogenesis involves an incorporation of the lipid core into the membrane leaflets of the endoplasmic reticulum (ER) followed by a subsequent budding-like maturation of a LD, which ultimately pinches off. Once released, LD volume can increase by localized lipogenesis or fusion of existing droplets. Storage lipids are re-mobilized enzymatically by lipase activity. Lipase regulation in the adipocyte is heavily studied and involves multiple components including catecholamine signaling, the LD-associated proteins Perilipin and comparative gene identification-58 (CGI-58) and at least two lipases named hormone sensitive lipase (HSL) and adipocyte triglyceride lipase (ATGL). LD regulation outside of the adipocyte is poorly understood and only few components are known. However, there is an urgent need to learn more about ectopic fat depots as mislocalized storage of lipids, for example in the liver or muscle, is an eminent health problem associated with insulin resistance or the metabolic syndrome. We developed a laser-scanning cytometer assay to enable 1,536-well screening and combined the results of the small molecules screen with an RNAi database based on lipid storage.
We dispensed 4 uL of cells at 1.25 x 10^6 cells/mL into LoBase Aurora COC 1,536-well plates (black walled, clear bottom) with a bottle-valve solenoid-based dispenser (Aurora) to obtain 5,000 cells/well. Triacsin C (Sigma-Aldrich T-4540), an inhibitor of long-chain fatty acyl CoA synthetase that blocks synthesis of triglycerides, was used as a positive control for lipid under-storage. […] Fluorescence was detected by excitation of the fluorophores with a 488-nm laser on an Acumen Explorer (TTP Lab Tech). […] Cells were detected using channel 3 (575- 640 nm) with 5-um width and 100-um depth filters. The ratio of the total intensity in PMT channel 1 over total intensity of channel 3 was also calculated. […]

Row | SMILES | Potency
1 | CCOc1ccc(CCNC(=O)c2ccccc2)cc1OCC | inactive
2 | CCC/C=C/C/C=C/C=C/C=N/NN=O | 791 nM (active)
3 | CCOc1ccc(CCNC(=O)c2cc3sccc3n2Cc2ccc(F)cc2F)cc1OCC | 56 nM (active)
4 | CCOC(=O)C1CCN(C(=O)C2(NC(=O)Nc3ccccc3Cl)CCCC2)CC1 | 787 nM (active)

— PubChem BioAssay AID488913 (National Center for Advancing Translational Sciences (NCATS), 2010)
